Test results taken from PubChem BioAssay (NCI).
The panel holds about 83,000 compounds, 20% with a hit somewhere; the sample as a whole holds those more often.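 Negative percent growth values reflect cell death: -40 means 40% of the cells present at the start died, and -100 means all died.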 Unmarked numbers belong to inactive results. The source made the active and inactive calls. The calls were made as follows: active = growth percent below 10; inactive = the rest.

What follows are compounds tested on SF-268 CNS (assay: NCI-60 one-dose screen, 48 h (100 = growth as untreated, 0 = no growth, -100 = all killed)). Details: 10 µM unless noted.
`CCCCN(Cc1ccc(C(=O)NO)cc1)C(=O)Nc1ccc(OCCCCCCCCCn2cc(CCCCC(=O)N[C@H](C(=O)N3C[C@H](O)C[C@H]3C(=O)NCc3ccc(-c4scnc4C)cc3)C(C)(C)C)nn2)cc1` showed a growth of 36.2%.
Compound `COc1ccc(/C(C)=C(\c2ccc(Cl)cc2)c2ccc(OCCN3CCCCCC3)cc2)cc1F` has a growth of 68.3%.
For `C=C1C(=O)O[C@H]2[C@H]1CC/C(COC(=O)/C=C\C(=O)NCc1ccc(Cn3c(=O)sn(-c4ccc(Cl)cc4)c3=O)cc1)=C\CC[C@@]1(C)O[C@@H]21`, the growth was -74.4% (active).
`O[C@H]1CO[C@H]2[C@@H]1OC[C@@H]2Oc1ccc(Nc2nc(Nc3ccc(F)c(Cl)c3)ncc2F)cc1Cl` was tested, and the growth was 103%.
With `O=C(CCc1nc(-c2cccc(Cl)c2)no1)Nc1ccccn1` the growth was 104%.
`COc1ccc(Cn2cnc3cc(C(=O)Nc4cccc5ccccc45)ccc32)c(OC)c1` was tested, and the growth was 13.8% [30 µM].
Work on `Cc1nc(Nc2ccc(N)cc2)c2ccccc2n1` yielded a growth of 106%.
`COc1cccc(/C=C2\COc3ccc(O)cc3C2=O)c1OC` was tested, and the growth was 85%.
In the case of `CC(C)c1ccc(NC(=O)Cc2ccc(Nc3ncnc4cc(-c5cnn(CCN(C)C)c5)ccc34)cc2)cc1`, the growth is reported as -62.3% [30 µM] (active).
`O=C1c2cccc3c(-c4ccc(-c5nc6c7ccccc7c7ccccc7c6[nH]5)cc4)ccc(c23)C(=O)N1CCN1CCNCC1` gave a growth of 104%.
With `O=C1/C(=C/c2ccc([N+](=O)[O-])cc2)COc2ccc(O)c(O)c21` the growth was -25.3% (active).
Work on `Cn1ccnc1C(=O)/C=C/c1ccc(C(=O)Nc2ccc(S(F)(F)(F)(F)F)cc2)cc1` yielded a growth of 15.3%.
With `COc1ccc(OC)c(C(=O)Nc2cccc(-c3cc(=O)c4ccccc4o3)c2)c1` the growth was 74.2%.
In the case of `C=C1C(=O)O[C@H]2[C@H]1CC/C(COC(=O)/C=C\C(=O)NCc1ccc(Cn3c(=O)sn(CCCI)c3=O)cc1)=C\CC[C@@]1(C)O[C@@H]21`, the growth is reported as -81.7% (active).

Each compound was assayed on SF-295 CNS in the same assay as above. Details: 10 µM unless noted.
For `CCCCC1COc2cccc3c(SCC(=O)N(C)c4cccc(Cl)c4)cc[n+]1c23` (stereo not drawn), the growth was 99.3%.
Compound `COc1ccc(-c2c(N)n[nH]c2-c2ccccc2O)cc1OC` has a growth of 101%.
For `CCOC(=O)c1sc(-c2ccc(OS(=O)(=O)c3ccc(C(C)(C)C)cc3)c(C=O)c2)nc1C`, the growth was 28.6%.
Work on `Cc1nc(Nc2ccc(NC(=S)Nc3ccccc3)cc2)nc2nc(Nc3ccc(S(=O)(=O)O)cc3)[nH]c(=O)c12` yielded a growth of 113%.
With `COc1ccc(/C=C2\COc3ccc(O)cc3C2=O)c(OC)c1` the growth was 80.1%.
For `COc1ccc(/C(C)=C(\c2ccc(Cl)cc2)c2ccc(OCCCN(C)C)cc2)cc1F`, the growth was 53.5%.
For `Cc1nc(Nc2ccc(NC(=S)Nc3ccccc3)cc2)c2ccccc2n1`, the growth was 99.5%.
For `C=C1C(=O)O[C@H]2[C@H]1CC/C(COC(=O)/C=C\C(=O)NCc1ccc(Cn3c(=O)sn(-c4ccc(OC)cc4)c3=O)cc1)=C\CC[C@@]1(C)O[C@@H]21`, the growth was 55%.
`CN(C)CCn1cc(-c2ccc3c(Nc4ccc(CC(=O)Nc5cccc(F)c5)cc4)ncnc3c2)cn1` was tested, and the growth was -79.8% [30 µM] (active).
In the case of `COc1cc(/C=C/c2nc(Nc3ccc(S(=O)(=O)Nc4cc(C)on4)cc3)c3ccccc3n2)ccc1O`, the growth is reported as 70.8%.
With `COc1ccc(/C(C)=C(\c2ccc(Cl)cc2)c2ccc(OCCN3CCCC3)cc2)cc1F` the growth was -42.9% (active).
In the case of `Cc1nc(Nc2ccc(S(=O)(=O)Nc3cc(C)on3)cc2)c2ccccc2n1`, the growth is reported as 95.4%.
`COc1ccc(OC)c(/C=C2\COc3ccc(O)cc3C2=O)c1` showed a growth of 102%.
In the case of `CCN(CC)CCOc1ccc(/C(=C(\C)c2ccc(F)c(OC)c2)c2ccc(Cl)cc2)cc1`, the growth is reported as -21.6% (active).
With `O[C@H]1CO[C@H]2[C@@H]1OC[C@@H]2Oc1ccc(Nc2ccnc(Nc3ccc(O[C@H]4CO[C@H]5[C@@H]4OC[C@@H]5O)c(Cl)c3)n2)cc1Cl` the growth was 7.74% (active).
In the case of `CC(=O)Nc1ccc(-c2cc3c(NCc4ccc(F)cc4)ncnc3s2)cc1`, the growth is reported as 82.6%.
For `C/C(Cc1ccc(Cl)cc1)=C(/c1ccc(Cl)cc1)c1ccc(OCCN(C)C)cc1`, the growth was 97.2%.
`C=C1C(=O)O[C@H]2[C@H]1CC/C(COC(=O)/C=C\C(=O)NCc1ccc(Cn3c(=O)sn(CCCC)c3=O)cc1)=C\CC[C@@]1(C)O[C@@H]21` gave a growth of 65.1%.
Work on `Cc1nc(Nc2cccc(NC(=O)Nc3ccc(Cl)cc3)c2)c2ccccc2n1` yielded a growth of 88.2%.
With `COc1ccc(/C=C2\COc3ccc(O)c(O)c3C2=O)c(OC)c1` the growth was 95.6%.
Work on `CCN(CC)CCOc1ccc(/C(=C(\C)c2ccc(OC)c(F)c2)c2ccc(Cl)cc2)cc1` yielded a growth of 61.6%.
In the case of `C=C1C(=O)O[C@H]2[C@H]1CC/C(COC(=O)/C=C\C(=O)NCc1ccc(Cn3c(=O)sn(-c4ccc(C#N)cc4)c3=O)cc1)=C\CC[C@@]1(C)O[C@@H]21`, the growth is reported as 56.4%.
Compound `CN(C)CCN1C(=O)c2cccc3c(-c4ccc(-c5nc6c7ccccc7c7ccccc7c6[nH]5)cc4)ccc(c23)C1=O` has a growth of 105%.
With `c1ccc([P+](CCCc2n(Cc3ccc4ccccc4c3)c3ccccc3[n+]2Cc2ccc3ccccc3c2)(c2ccccc2)c2ccccc2)cc1` the growth was 41.1%.
With `CCCCS(=O)(=O)Oc1ccc(-c2nc(C)c(C(=O)OCC)s2)cc1C=O` the growth was 67.5%.
For `CCCCN(Cc1ccc(C(=O)NO)cc1)C(=O)Nc1ccc(OCCCCCCCCCn2cc(CCCCC(=O)N[C@H](C(=O)N3C[C@H](O)C[C@H]3C(=O)NCc3ccc(-c4scnc4C)cc3)C(C)(C)C)nn2)cc1`, the growth was 92%.
In the case of `COc1ccc(/C(C)=C(\c2ccc(Cl)cc2)c2ccc(OCCN3CCCCCC3)cc2)cc1F`, the growth is reported as -7.79% (active).
With `C=C1C(=O)O[C@H]2[C@H]1CC/C(COC(=O)/C=C\C(=O)NCc1ccc(Cn3c(=O)sn(-c4ccc(Cl)cc4)c3=O)cc1)=C\CC[C@@]1(C)O[C@@H]21` the growth was 56.2%.
`O[C@H]1CO[C@H]2[C@@H]1OC[C@@H]2Oc1ccc(Nc2nc(Nc3ccc(F)c(Cl)c3)ncc2F)cc1Cl` was tested, and the growth was 92.1%.
`O=C(CCc1nc(-c2cccc(Cl)c2)no1)Nc1ccccn1` gave a growth of 94%.
`COc1ccc(Cn2cnc3cc(C(=O)Nc4cccc5ccccc45)ccc32)c(OC)c1` was tested, and the growth was 7.91% [30 µM] (active).
With `Cc1nc(Nc2ccc(N)cc2)c2ccccc2n1` the growth was 95.8%.
`COc1cccc(/C=C2\COc3ccc(O)cc3C2=O)c1OC` gave a growth of 95.7%.
In the case of `CC(C)c1ccc(NC(=O)Cc2ccc(Nc3ncnc4cc(-c5cnn(CCN(C)C)c5)ccc34)cc2)cc1`, the growth is reported as -61.9% [30 µM] (active).
`O=C1c2cccc3c(-c4ccc(-c5nc6c7ccccc7c7ccccc7c6[nH]5)cc4)ccc(c23)C(=O)N1CCN1CCNCC1` was tested, and the growth was 101%.
`O=C1/C(=C/c2ccc([N+](=O)[O-])cc2)COc2ccc(O)c(O)c21` was tested, and the growth was 83.7%.
Compound `Cn1ccnc1C(=O)/C=C/c1ccc(C(=O)Nc2ccc(S(F)(F)(F)(F)F)cc2)cc1` has a growth of 32.7%.
`COc1ccc(OC)c(C(=O)Nc2cccc(-c3cc(=O)c4ccccc4o3)c2)c1` showed a growth of 88.6%.
`C=C1C(=O)O[C@H]2[C@H]1CC/C(COC(=O)/C=C\C(=O)NCc1ccc(Cn3c(=O)sn(CCCI)c3=O)cc1)=C\CC[C@@]1(C)O[C@@H]21` gave a growth of 58%.
